Each structure is given as a SMILES string.

This is an account of results in PubChem BioAssay.

In the experiment the test system is Sonic hedgehog protein (Shh). In words: Sonic hedgehog microarray binding compounds – biochemical, small-molecule microarray, 635/667 nm fluorescence, primary screen (AID 1151).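 Also: Shh protein binding to compounds spotted on small-molecule microarray slides; score combines spot fluorescence intensity with signal-to-noise across triplicate slides.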 The note with it: 635 nm fluorescence, higher = more signal.
Molecule `C=CCC(OC(C)=O)[C@@H]1[C@@H](N(Cc2cccc3ccccc23)C(=O)c2cccc3ccccc23)c2cc(OCCCO)ccc2N1C(=O)c1ccc2ccccc2n1` (stereo partly drawn) displayed a composite z-score of 0.832.

As for `COc1ccc(C(O)C2C=CC3C(=O)NC(=O)C3N2Nc2ccccn2)cc1OCc1ccccc1` (stereo not drawn), the composite z-score was 0.0157. `CCCN1C(=O)[C@@]2(CCC(=O)OC(C)(C)C)N=C(c3ccc(OCCCO)cc3)O[C@H]2c2ccccc21` displayed a composite z-score of 1.5. `COc1cccc(C(=O)O[C@H]2CC[C@]3(C)C4=C(CCC3C2(C)C)[C@]2(C)CC[C@H]([C@H](C)CCCC(C)C)[C@@]2(C)CC4)c1` (stereo partly drawn) registered a composite z-score of 0.425.

As to `COc1cc2c(cc1OC)CN(C(=O)[C@@H]1[C@H]3C(=O)O[C@H](c4ccccc4)[C@H](c4ccccc4)N3[C@H](c3ccccc3OCCO)[C@@]13C(=O)Nc1ccc(C#CCNC(N)=O)cc13)CC2`, the composite z-score was found to be 1.38. In the case of `CN(C)CCCCNC(=O)[C@H]1C[C@H]2C(=O)N[C@@H](Cc3ccccc3)C(=O)N2[C@H]1c1ccc(O)cc1`, the composite z-score was determined as 2.09.

Consider `COc1ccc(CCN2C(=O)[C@@]3(Cc4ccccc42)c2ccccc2C(=O)N(Cc2ccccc2Cl)[C@H]3c2ccc(CO)cc2)cc1`, for which the composite z-score is -0.801.

Regarding `CCCCCCCCCCC(O)C1C=CC2C(=O)N(Cc3ccccc3)C(=O)C2N1n1cnnc1` (stereo not drawn), the composite z-score is -0.778. For `COCCOC(=O)N1C(=O)[C@@]2(c3cc(C#CCC(C(=O)OC)C(=O)OC)ccc31)[C@H](C(=O)N1CCN(c3ncccn3)CC1)[C@H]1C(=O)O[C@H](c3ccccc3)[C@H](c3ccccc3)N1[C@@H]2c1ccc(OCCO)cc1`, the composite z-score is 1.3. In turn, `C=C(COC)C(=O)CC[C@@H](OC(=O)c1cccnc1)c1ccc(CO)o1` showed a composite z-score of 1.6. In the case of `C=C[C@@H](COC(C)=O)N(Cc1ccc([N+](=O)[O-])cc1)S(=O)(=O)c1ccc(Br)cc1`, the composite z-score turned out to be 0.956.

Molecule `O=C1O[C@@H](c2ccccc2)[C@@H](c2ccccc2)N2[C@@H](c3ccc(O)cc3)[C@]3(C(=O)Nc4ccc(C#CC5(O)CCCCCC5)cc43)[C@@H](C(=O)N3CCCCCCC3)[C@H]12` displayed a composite z-score of 2.27. The value for `COC(=O)C[C@@H]1C[C@H](C)[C@]2(O1)C(=O)N(Cc1ccccc1)c1ccc(NC(C)=O)cc12` was 0.034. As to `CC(C)(C)N1CC=CC23O[C@@H]4C=CCOC(=O)[C@@H]4[C@H]2C(=O)N(CCCCCO)[C@@H]3C1=O` (stereo partly drawn), the composite z-score was -0.15. `C=CCN1C(=O)[C@]2(O[C@H](CCO)[C@@H]([Si](C)(C)c3ccc(OC)cc3)[C@@H]2C)c2cc(NC(=O)[C@H](C)O)ccc21` came in with a composite z-score of 1.34. For `C=CC(=C)C1=CCO[C@@H]1[C@H]1CCCN1S(=O)(=O)c1ccccc1[N+](=O)[O-]` the value was 1.84; for `COc1ccc(NN2C(C(O)c3ccc(OC)c(OCc4ccccc4)c3)C=CC3C(=O)N(C4CCCCC4)C(=O)C32)cc1` (stereo not drawn), -0.504; for `[N-]=[N+]=NCc1ccccc1[C@@H]1OC(c2ccc(OCCCO)cc2)=N[C@]1(Cc1ccccc1)C(=O)N1CCCCC1`, 0.0721. For `CC(C)(C)N1CC=CC23O[C@@H]4/C=C\CCCOC(=O)C4[C@H]2C(=O)N(CCO)[C@@H]3C1=O` (stereo partly drawn) the value was -0.131; for `O=C1O[C@H](c2ccccc2)[C@H](c2ccccc2)N2[C@H]1[C@@H](C(=O)O)[C@]1(C(=O)Nc3ccc(C#CC4=CCCCC4)cc31)[C@H]2c1ccc(OCCO)cc1`, 1.09. For `COC(=O)C[C@H]1O[C@]2(C(=O)N(Cc3ccccc3)c3ccc(NC(C)=O)cc32)[C@@H](C)[C@@H]1[Si](C)(C)c1ccc(OC)cc1` the value was 0.978; for `CC(C)CNC(=O)[C@@H]1c2ccccc2C(=O)N(Cc2cc(C(F)(F)F)cc(C(F)(F)F)c2)[C@H]1c1ccc(CO)cc1`, -0.22; for `COc1ccccc1CN1C(=O)c2ccccc2[C@@H](C(=O)NCCN2CCOCC2)[C@@H]1c1ccc(CO)cc1`, 0.197. For the molecule `NCCCCCCNC(=O)[C@H]1C[C@H]2C(=O)NCC(=O)N2[C@H]1c1cccc(OCCO)c1`, the composite z-score came out at 1.61. The value for `COCCOC(=O)N1C(=O)[C@@]2(c3ccccc31)[C@H](C(=O)NC[C@H](O)c1ccccc1)[C@H]1C(=O)O[C@H](c3ccccc3)[C@H](c3ccccc3)N1[C@@H]2c1ccc(OCCO)cc1` was 2.29.

In turn, `CC(C)N1CC=CC23O[C@@H]4C=CCOC(=O)[C@@H]4[C@H]2C(=O)N(CCO)[C@@H]3C1=O` (stereo partly drawn) returned a composite z-score of 0.643. The value for `COC(=O)[C@@]1(Cc2ccccc2)[C@H]2c3cc(C(=O)N4CCCC4)n(C)c3C[C@H]2CN1C(=O)c1ccccc1` was -0.157. `O=C1[C@]2(CO)C=C(Br)[C@@H](C[C@@H]2c2ccccc2)[C@@]12CO2`: the composite z-score was 0.344.
